# Reference: PubChem BioAssay (NCATS)
# Results filed as inconclusive are left out. Entries that show only a call come without a potency. The source made the active and inactive calls. Calls follow the shape of the dose curve; as a rule, active = well fitted cell-killing curve with a large enough effect; inconclusive = small, poorly fitted or top-dose-only effect, or effect the other way; inactive = flat fitted curve, though single readings scatter.
# Tested on: Tov112D
# Assay: Primary qHTS to identify gynecologic anti-cancer compounds using libraries of approved drugs and bioactive compounds (AID 1345084); also: nearly all actives have a fitted effect of over 55% in size
# Conditions: Gynecologic cancer cell panel viability, ATPlite luminescence, 48 h; series mostly up to 57.5 µM
# How it was run: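 Five-concentration response, 48 h; readout is ATP-driven luciferase luminescence.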
# Potency is read from the fitted curve at half-maximal effect.
row,Structure (SMILES),Potency
1,CC(=O)O[C@H]1[C@@H](O)[C@H](O[C@H]2[C@@H]3C=CO[C@@H](O[C@H]4O[C@@H](CO)[C@H](O)[C@@H](O)[C@@H]4O)[C@@H]3[C@@]3(CO)O[C@@H]23)O[C@@H](C)[C@@H]1OC(=O)/C=C/c1ccccc1,inactive
2,COc1cc(OC)cc(C(=O)Nc2ccc(Cl)c(-c3nc4ccc(N(C)C)cc4[nH]3)c2)c1,inactive
3,CC(=O)OC1C(O)C2C(C)C3=CC(=O)OC3(O)CC2C2(C)CCCC(C)(CO)C12 (stereo unspecified),inactive
4,CC/C=C\CCO[C@@H]1O[C@H](CO[C@@H]2OC[C@H](O)[C@H](O)[C@H]2O)[C@@H](O)[C@H](O)[C@H]1O,inactive
5,O=C(O)/C=C/c1ccc(-c2ccc(O)c(C34CC5CC(CC(C5)C3)C4)c2)cc1,1410 nM (active)
6,O=C(CO)[C@@H](O)[C@H](O[C@@H]1O[C@H](CO)[C@H](O)[C@H](O)[C@H]1O)[C@H](O)CO,inactive
7,C=C1[C@H](OC(C)=O)[C@H]2[C@@H](OC(C)=O)[C@](C)(OC(C)=O)C[C@]2(OC(C)=O)C(=O)[C@H](C)/C=C/C(C)(C)C(=O)[C@H](OC(=O)C(C)CC)[C@H]1OC(C)=O (stereo partly specified),inactive
8,COC(=O)CC(O)CC(O)/C=C/c1c(C)ccc2c1C(O)CC(C)C2 (stereo unspecified),inactive
9,C=C[C@]1(C)C=C2CCC3C(C)(CCC[C@@]3(C)C(=O)O)C2CC1 (stereo partly specified),inactive
10,C=CC/C=C\C/C=C\CCCCCCCc1cccc(O)c1C(=O)O,inactive
11,CC(=O)OC1C(OC(=O)c2ccccc2)C2C(C)(C)CC(=O)CC2(C)C23CCC(C)(C2)C(O)CC13 (stereo unspecified),inactive
